Source: PubChem BioAssay AID686979 (National Center for Advancing Translational Sciences (NCATS), 2013)
In all, about 420,000 compounds went through this assay and about 50,000 (12%) were called active. Roughly 26% stayed inconclusive and do not appear here. The list comes from a sample in which actives are over-represented; it also holds similar structures and randomly drawn compounds. Unmarked numbers belong to inactive results. The call rests on the fitted dose curve; in most records, active means well fitted inhibition curve with a large enough effect; inconclusive means small, poorly fitted or top-dose-only effect; inactive means flat fitted curve, though single readings scatter.

test: qHTS for Inhibitors of human tyrosyl-DNA phosphodiesterase 1 (TDP1): qHTS in cells in presence of CPT; conditions: chicken DT40 Tdp1-/-;hTDP1 cells + 20 nM CPT, ATP luminescence, 48 h; series mostly up to 46.2 µM; activity change, negative = growth inhibition: at the top concentration; further: nearly all actives have a fitted effect of over 55% in size
In short: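 Cell growth measured by CellTiter-Glo luminescence after a minimum 48 h, 37 C compound exposure with 20 nM CPT in Tdp1-knockout DT40 cells stably expressing hTDP1, seeded 400/well; qHTS titration format.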
On the % scale 0 is the no-effect control and ±100 the full control effect; potency means the concentration at half of the fitted maximal effect.

| Structure (SMILES) | activity change, negative = growth inhibition | Potency |
| --- | --- | --- |
| CC1(C(=O)NS(=O)(=O)c2cccc(F)c2)CCN1C(=O)Cc1ccc(Cl)cc1Cl (centres undefined) | -13.7% |  |
| COC(=O)c1ccc(CSc2ccc(S(=O)(=O)N3CCCCC3)cn2)cc1 | -1.22% |  |
| O=C(c1cc(=O)c2ccccc2o1)N1CCN(c2ccccc2)CC1 | 0.696% |  |
| O=C(Cc1ccc(F)cc1)N1CCN=C1SCc1cccc([N+](=O)[O-])c1 | 2.67% |  |
| CCOC(=O)c1cc(OC(=O)c2ccccc2Cl)n(-c2ccccc2)n1 | -13.5% |  |
| Cc1ccc(/C=N/NC(=O)Cn2ccc(C(F)(F)F)n2)o1 | 11.8% |  |
| O=C(CN1CCc2ccccc21)NC(c1ccccc1)c1ccccc1 | -13.1% |  |
| O=C(CSc1ncc(CO)n1Cc1ccc(F)cc1)NCc1ccco1 | -8.88% |  |
| Cc1nn(C)c(Cl)c1CN1CCC(Oc2ccc(C(=O)N3CCCC3)cc2)CC1 | -21.7% |  |
| O=S(=O)(O)c1nc2ccccc2n1Cc1ccc(Cl)cc1 | 0.399% |  |
| COc1cc(C(=O)NN(CCC#N)C2=NS(=O)(=O)c3ccccc32)cc(OC)c1OC | 19.6% |  |
| Cc1ccc(-c2cc(-c3coc4ccccc4c3=O)c3c(n2)-c2cc(Cl)ccc2OC3)cc1 | 0.49% |  |
| CCOC(=O)C1CCN(S(=O)(=O)c2ccc3c(c2)N(C(C)=O)CCO3)CC1 | -14.8% |  |
| O=C(NNC(=S)NC1CCCCC1)c1ccccc1Cl | -16.4% |  |
| COc1ccccc1N1CCN(C(=O)c2ccc(S(=O)(=O)N3CCCCC3)cc2)CC1 |  | 23.1 µM (active) |
| CCOC(=O)c1c(NC(=O)CSc2cn(CCNC(=O)c3cccc(C(F)(F)F)c3)c3ccccc23)sc2c1CCC2 | -11.3% |  |
| COc1ccc(OCc2n[nH]c(=S)n2N)cc1 |  | 18.4 µM (active) |
| COc1ccc(-c2cc(C(=O)NCCCN3CCCC3=O)c3ccccc3n2)cc1OC | -21.6% |  |
| CCCNC(=O)c1cnc(-c2ccccc2)nc1-c1ccccc1 | -2.24% |  |
| COc1ccc(C(=O)NCC(=O)N/N=C/c2ccc([N+](=O)[O-])s2)cc1OC |  | 20.6 µM (active) |
| Cc1ccc(NC(=O)CSCC(=O)Nc2sccc2C#N)cc1 | 2.86% |  |
| COc1ccc(Cl)cc1NC(=O)NC(C)C(C)(C)C (centres undefined) | 18.8% |  |
| COc1ccc(S(=O)(=O)N2CCN(CC(=O)N3c4ccccc4CC3C)CC2)cc1OC (centres undefined) | 0.557% |  |
| CCc1ccc(C(=O)C(C)OC(=O)CN2C(=O)NC3(CCCC3)C2=O)cc1 (centres undefined) | -24.3% |  |
| CCn1cc(NC(=O)Nc2ccc(OC)c(OC)c2)c(C(N)=O)n1 | 11.3% |  |
| O=C(CO/N=C/c1ccccc1OC(F)F)NC1CCCC1 | 3.7% |  |
| CCOC(=O)C1(CCOc2ccccc2)CCN(C(=O)c2cncs2)CC1 | -28.5% |  |
| CCC(=O)Nc1c(C(=O)N2CCN(c3ccc(F)cc3)CC2)oc2ccccc12 |  | 13 µM (active) |
| CCOc1ccc(C(=O)Nc2cccc(-c3ccc4nncn4n3)c2)cc1 |  | 20.6 µM (active) |
